Sampled rows, rich in hits. Any-hit rate of the full collection: about 32%.
PostGolgi yeast: growth inhibition of a yeast mutant, post-Golgi transport screen | post-Golgi transport phenotypic cell assay | inhibition, % at 10 µM | actives 0.9% (n = 98,000) | AID 739;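 also: yeast cells grown in 1536-well plates; yeast grown about 18 h at 30C before absorbance read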
CYP2C19 act: increases human CYP2C19 enzyme activity. P33261. recombinant CYP2C19, luciferin-H EGE luminescence; active compounds read high; 0 = fully inhibited enzyme, 1 = untreated enzyme. activation factor at 5 µM. 96,000 tested, under 10 active. AID 1025;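 active = activation factor of at least 2 at 5 µM in the primary screen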
Target sequence (P33261 whole entry, looked up): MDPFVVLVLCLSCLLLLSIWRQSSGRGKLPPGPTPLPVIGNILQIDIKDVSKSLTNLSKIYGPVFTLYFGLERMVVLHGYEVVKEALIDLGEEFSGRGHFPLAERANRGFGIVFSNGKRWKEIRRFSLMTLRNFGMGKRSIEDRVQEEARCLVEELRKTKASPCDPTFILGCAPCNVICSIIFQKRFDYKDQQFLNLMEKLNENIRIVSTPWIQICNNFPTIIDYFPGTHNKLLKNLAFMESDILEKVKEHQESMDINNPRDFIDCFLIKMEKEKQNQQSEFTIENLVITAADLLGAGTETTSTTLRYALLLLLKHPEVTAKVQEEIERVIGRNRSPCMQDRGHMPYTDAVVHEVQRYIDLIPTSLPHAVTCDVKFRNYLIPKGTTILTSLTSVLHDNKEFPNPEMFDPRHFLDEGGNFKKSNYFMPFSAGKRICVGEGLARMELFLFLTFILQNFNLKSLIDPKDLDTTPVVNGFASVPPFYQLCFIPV
CYP2C9 inhib: blocks human cytochrome P450 2C9. AID 777. CYP2C9 Supersomes, luciferin-H conversion, luminescence. inhibition, % at 5 µM. actives 20% (n = 96,000);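 active = blocking of liver enzyme CYP2C9 beyond about 50% at 5 µM, limit read from the data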
CYP2C19 inh: blocks human cytochrome P450 2C19; inhibition, % at 5 µM; P33261; actives 21% (n = 96,000); CYP2C19 Supersomes, luciferin-H EGE luminescence, 30 min; AID 778;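 active = CYP2C19 inhibition above a set limit at 5 µM in the primary screen, cut at about 50% in these data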
CYP2C9 act: CYP2C9 (human) activation; P11712; AID 1024; actives 1.4% (n = 96,000); activation factor at 5 µM; recombinant CYP2C9, luciferin-H conversion, luminescence; active compounds read high; factor 1 = untreated enzyme, 0 = blocked;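 active = activation factor of 2 or more for CYP2C9 at a 5 µM dose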
PostGolgi ctrl: inhibits growth of the yeast control strain; efflux-deficient yeast background strain, growth absorbance A615, 16 h; inhibition, % at 10 µM; actives 5% (n = 98,000)
Of the large screens only hits and unclear results are named; the others gave an inactive call. Rule as the data show it, unless noted: active = inhibition above about 30%; inactive = the rest.

O=C(Nc1cnn(C23CC4CC(CC(C4)C2)C3)c1)c1cnn2c(C(F)(F)F)cc(-c3ccco3)nc12	CYP2C9 inhib 78, CYP2C19 inh 65
CCN=C1SC(C(=O)Nc2cccc(C)c2)CC(=O)N1CC (configuration not stated)	CYP2C19 inh 80.2, CYP2C9 act 2.4
CCOC(=O)c1c(C)[nH]c(C)c1C(=O)COC(=O)c1ccc(Cl)c(S(=O)(=O)NCc2ccccc2)c1	CYP2C9 inhib 80, CYP2C19 inh 82
O=C(Nc1ccc(Cn2nnc3ccccc32)cc1)c1ccco1	none
Cc1nnc(-c2cccc(Br)c2)c2cn(-c3ccc(Br)cc3)nc12	PostGolgi yeast 64, PostGolgi ctrl 49
CCOC(=O)N1CCC(NC(=O)C2CCCN(Cc3nc(-c4cccc(Cl)c4)oc3C)C2)CC1 (configuration not stated)	CYP2C9 inhib 54, CYP2C19 inh 67
COC(=O)CSc1ccc(-c2nc3ccc(C)cc3[nH]2)cn1	none
COc1ccc(S(=O)(=O)N(C)CC(=O)NC2CCCCC2)cc1OC	none
O=C(COc1ccc(Br)cc1)N1CCCCCC1	CYP2C19 inh 94 (no result: PostGolgi yeast, PostGolgi ctrl)
COC(=O)c1nn(-c2ccccc2)c(Sc2ccc(OC)cc2)c1/C=N/O	none
Clc1cccc(Oc2ncc(CN3CCOCC3)s2)c1	CYP2C19 inh 82
Nc1nnc(COc2ccc(Br)cc2Br)s1	CYP2C19 inh 71
O=C(CSc1nc2ccccc2c(=O)[nH]1)N1CCCCCC1	none
CCC(C)C(=O)Nc1cc(C(=O)OC)ccc1C(=O)OC (configuration not stated)	none
CCc1ccccc1NS(=O)(=O)c1ccc(SC)cc1	CYP2C19 inh 81
CCCN(CCC)S(=O)(=O)c1ccc(C(=O)Nc2ccc(OCC(=O)N3CCOCC3)cc2)cc1	CYP2C9 inhib 80
O=C(c1ccco1)N(CCCN1CCOCC1)c1nc(-c2ccc(Cl)cc2)cs1	CYP2C9 inhib 92.5, CYP2C19 inh 87.1
CCOc1ccc2nc(NC(=O)c3ccoc3C)sc2c1	CYP2C9 inhib 85, CYP2C19 inh 100
O=C(Nc1ccc(Br)cc1)C1CC=CCC1C(=O)OCC1CCCO1 (configuration not stated)	CYP2C19 inh 50.6
Cc1ccc(Cn2ccc(NC(=O)c3cc(C)on3)n2)cc1	CYP2C9 inhib 62, CYP2C19 inh 70
O=C1C2C3c4ccccc4C(c4ccccc43)C2C(=O)N1c1cccc2cccnc12 (configuration not stated)	none
O=C(Nc1ccc2snnc2c1)N1CCSCC1	none (no result: PostGolgi yeast, PostGolgi ctrl)
Cn1c2c(c(=O)n(C)c1=O)C1(C(=O)Nc3ccccc31)C(C#N)=C(N)O2 (configuration not stated)	none
O=C(CN1CCN(C(=O)c2ccccc2)CC1)Nc1ccc(Br)cn1	none
CC1CCc2c(sc3nc(SCC(=O)NCc4ccco4)nc(N)c23)C1 (configuration not stated)	CYP2C9 inhib 61
Oc1c(C(Nc2nc3ccccc3s2)c2ccco2)ccc2cccnc12 (configuration not stated)	CYP2C9 inhib 73.4
Cn1c(SCC(=O)c2ccc3c(c2)OCO3)nnc1-c1ccccn1	CYP2C19 inh 51.5
CC1CN(C(=O)N2c3ccccc3Sc3ccccc32)C(C)CC1=O (configuration not stated)	PostGolgi ctrl 37
CC1=C(C(=O)Nc2ccccc2)C(c2ccncc2)C(C#N)=C(SCC(=O)NC2CC2)N1 (configuration not stated)	CYP2C9 inhib 77, CYP2C19 inh 85
O=C1OCc2cc(NS(=O)(=O)c3cccs3)ccc21	CYP2C9 inhib 89, CYP2C19 inh 76
CCCn1cc(S(=O)(=O)CC(=O)N2CCc3ccccc32)c2ccccc21	CYP2C9 inhib 78.9, CYP2C19 inh 86.6
Cc1ccc(Nc2nc(N)nc(CN3CCN(Cc4ccc5c(c4)OCO5)CC3)n2)cc1	CYP2C19 inh 51.5
O=C(CSc1nnc(SCC(=O)c2ccco2)s1)c1ccco1	none
CC(=O)Nc1ccc(-n2c(C)c(C(C)=O)c(C(C)=O)c2C)cc1	none
COc1cc(-c2nnc(SCC(=O)c3cc(C)n(CC4CCCO4)c3C)o2)cc(OC)c1OC (configuration not stated)	none
O=C1N=C(N2CCOCC2)S/C1=C1\C(=O)N(Cc2ccccc2)c2ccc(Br)cc21	CYP2C9 inhib 62 (no result: PostGolgi yeast, PostGolgi ctrl)
CCC(C)NC(=O)c1cn(C)c(=O)c2cc(OC)c(OC)cc12 (configuration not stated)	none
CCCn1cnc2cc(NCc3cccc(OC)c3O)ccc21	CYP2C9 inhib 58, CYP2C19 inh 86
CCOc1cc(CNC(C)(C)CO)cc(Br)c1OCc1ccc(Cl)cc1Cl	PostGolgi ctrl 91
O=S(=O)(c1cccc(NC(=S)Nc2ccc(Br)cc2Cl)c1)N1CCOCC1	none
COc1cc(OC)nc(NC(=O)NS(=O)(=O)c2ccc(OC(F)(F)F)cc2)n1	none
Cc1ccc2[nH]c(=O)c(CN(Cc3ccc4c(c3)OCO4)Cc3nnnn3Cc3ccco3)cc2c1	CYP2C9 inhib 98.7, CYP2C19 inh 99.1
CC(C)n1c(-c2ccc(C(C)(C)C)cc2)n[nH]c1=S	none
O=C(NCc1ccc2c(c1)OCO2)Oc1ccccc1	CYP2C19 inh 74
CC1=C(C(=O)OC(C)C)C(c2cccc(F)c2)n2ncnc2N1 (configuration not stated)	none
Cc1cc(C)cc(NS(=O)(=O)c2ccc(NC(=S)NC(=O)c3ccc(Br)o3)cc2)c1	CYP2C9 inhib 74
COc1ccc(CCNC(=O)CCN2C(=O)C3CC=CCC3C2=O)cc1OC (configuration not stated)	none (no result: CYP2C19 act, CYP2C9 inhib, CYP2C19 inh, CYP2C9 act)
CSc1ccc(C2Nc3ccccc3-c3cc(C)nn32)cc1 (configuration not stated)	CYP2C19 inh 50
COc1nc(NCCC2=CCCCC2)nc(OC)n1	none
COc1ccc(C)cc1C(=O)C1CC(C(=O)O)C(C)(C)C1C (configuration not stated)	none
O=C(CCS(=O)(=O)c1cccc2nsnc12)NC1CCCCC1	none
CC(NC(=O)CCc1ccc(S(=O)(=O)NC2CCCCC2)cc1)c1ccccc1 (configuration not stated)	CYP2C9 inhib 79.3, CYP2C19 inh 96.0
CCCn1c(-c2cc(OC)c(OC)c(OC)c2)nc2nc3ccccc3nc21	none (no result: CYP2C19 act, CYP2C9 inhib, CYP2C19 inh, CYP2C9 act)
COc1ccc(-c2[nH]ncc2/C=N\NS(=O)(=O)c2ccccc2)cc1OC	CYP2C9 inhib 70.6
COC(=O)CSc1nnc(CNc2ccc(OC)cc2)n1C	CYP2C19 inh 58
COc1ccccc1C(=O)Nc1cccc(-c2cn3ccsc3n2)c1	PostGolgi ctrl 38
Cc1cc(Cl)c(S(=O)(=O)Nc2ccc3c(c2)OCO3)cc1OCC(N)=O	CYP2C9 inhib 62, CYP2C19 inh 90
COC(=O)C(C(=O)OC)N1C(=O)CCC1=O	none
Cc1csc(NC(=O)CSc2nnc(C)n2Cc2ccco2)n1	none
O=C(CSc1nnc2c3c4c(sc3ncn12)CCCC4)NCc1ccco1	none
CCC(=O)Nc1cc(C)c(NC(=O)c2ccco2)cn1	none
CCN1CCN(c2nc3ccccc3nc2C(C#N)C(=O)OC2CCCCC2)CC1 (configuration not stated)	none
O=C(Cn1nnc(-c2ccccc2NC(=O)c2ccco2)n1)Nc1ccccc1	CYP2C9 inhib 92
CCN(CC)c1ccc(CN(C(=O)c2ccco2)C2CCS(=O)(=O)C2)cc1 (configuration not stated)	CYP2C9 inhib 58, CYP2C19 inh 57

From PubChem BioAssay
